# Screening results (PubChem BioAssay)
# Hits are enriched below; roughly 12% of the tested compounds scored in any of these assays.
# SARS PLpro yeast: inhibitors of SARS-CoV papain-like protease in yeast. S. cerevisiae expressing SARS-CoV PLpro, growth rescue. AID 485353. 330,000 compounds, 0.19% hits. Potency, µM (highest dose often 32.9 µM), actives largely listed as activators; calls by dose curve; also: nearly all actives have a fitted effect of over 55% in size
# Pf growth 96h: inhibits malaria parasite growth, 96 h; Potency, µM (series often up to 28.7 µM), usual class: inhibitors; P. falciparum luciferase reporter growth, 96 h; 320,000 compounds, 6.9% hits
#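 Compounds incubated with erythrocytes infected by luciferase-expressing P. falciparum (2% hematocrit, 0.05% parasitemia final) for 96 hours, 37 C in 5% CO2. Growth inhibition scored as decreased luciferase luminescence.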
# Pf growth 48h: P. falciparum growth inhibition at 48 hours (one generation) | 310,000 compounds, 5.9% hits | P. falciparum luciferase growth in erythrocytes, 48 h | Potency, µM (doses to about 28.7 µM), actives largely listed as inhibitors
#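 Compounds are pin-transferred into medium, infected erythrocytes (2% hematocrit, 0.1% parasitemia final) are added, and plates sit one parasite generation at 37 C in 5% CO2. Detection reagent is then added and luminescence measured.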
# Sm TGR block: blocks Schistosoma mansoni thioredoxin glutathione reductase; purified TGR, DTNB reduction, TNB absorbance 405 nm; AID 485364; Potency, µM (titrated, usually from 114 µM), usual class: inhibitors; 360,000 compounds, 3% hits; also: nearly all actives have a fitted effect of over 60% in size
#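 First, TGR (20 nM dispensed) and NADPH were mixed with compound. Second, a 15 min room-temperature incubation followed. Third, further NADPH and then DTNB were added to start the reaction. Finally, TNB absorbance was monitored kinetically.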
# A number is an active result; – = inactive; ? = inconclusive; · = not tested or not shown; [ ] = dose if it differs, or a comment. Unless noted, calls follow the shape of the dose curve; as a rule, active = well fitted curve in the direction sought with a large enough effect; inconclusive = small, poorly fitted or top-dose-only effect, or another doubt; inactive = no such curve, though single readings can be large; an effect the other way counts as inactive or inconclusive.
SMILES,SARS PLpro yeast,Pf growth 96h,Pf growth 48h,Sm TGR block
COc1ccc(NS(=O)(=O)c2cc(C(=O)N3CCN(C/C=C/c4ccccc4)CC3)ccc2C)cc1,–,?,11.7µM,–
O=C(NC1CCCCC1)c1ccc(Cn2c(SCc3cccc(F)c3)nc3cccnc32)cc1,·,·,·,–
COc1ccc(CCN2C(=S)N(c3ccccc3)C(=O)C2CC(=O)O)cc1OC (stereo not drawn),–,–,–,–
CCOC(=O)c1cnc(-n2nc(C)cc2C)nc1NC1CCCCC1,–,–,1.7µM,–
CC(=O)C1=C(O)C(=O)N(c2ccccn2)C1c1ccc(C)cc1 (stereo not drawn),–,0.37µM,–,–
COc1cccc(-c2c(-c3cc(OC)cc(OC)c3)n(C)c3ccc(-c4cnc(N5CCOCC5)nc4)cc23)c1,–,·,·,·
COc1ccc(OCC(=O)N/N=C/C(C)=C/c2ccco2)c(Br)c1,–,–,–,40µM
CCCCOCCCNC(=O)CCCOc1ccccc1,–,?,·,–
O=S(=O)(Nn1c(O)c(C=C2N=c3ccccc3=N2)sc1=S)c1ccccc1,–,–,–,11µM
O=S(=O)(Nc1nc2ccccc2nc1-[n+]1cccc(N=C([O-])c2ccccc2Cl)c1)c1ccccc1,–,8.3µM,8.3µM,–
N=c1c(C(=O)NC2CCCCC2)cc2c(=O)n3ccccc3nc2n1Cc1ccccc1,–,5.9µM,?,–
Cc1ccc(OCC(=O)c2cc(C)c(C)cc2C)c([N+](=O)[O-])n1,–,–,·,16µM
Cc1c(Cl)cccc1NC(c1ccc(F)cc1)c1nnc(-c2ccccc2)o1 (stereo not drawn),·,·,·,–
CN1C(=O)NC(c2cccc(O)c2)C(C(=O)c2cccs2)C1(O)C(F)(F)F (stereo not drawn),–,–,–,3.5µM
CCCCCc1c2c(cc(O)c1C(=O)O)OC(=O)c1c(cc(OC)cc1C(=O)CCCC)O2,–,–,–,40µM
Cc1ccc(CNC(=O)c2ccc(CSCc3ccccc3Cl)o2)cc1,·,·,·,–
CCN(CC(=O)Nc1ccc(Br)cc1)CC(=O)Nc1cc(C)on1,–,–,–,50µM
CC(=O)N1CCc2cc(Br)cc(S(=O)(=O)N3CCCCCC3)c21,–,–,3.3µM,–
COc1ccc(-c2nc3c(c(SCC(=O)Nc4cc(C)cc(C)c4)n2)Cc2c(CO)cnc(C)c2O3)cc1,·,·,·,–
CC(=O)Nc1ccc(NC(=O)CCCn2nc(C)c3sc4ccccc4c3c2=O)cc1,·,·,·,–
Cc1nc(Nc2ccc(Cl)c(Cl)c2)sc1C(=O)Nc1ccccc1,–,?,?,–
CC[C@@H](C)[C@H](CNC)NC[C@@H](Cc1cccc2ccccc12)NCCc1cccc(C(F)(F)F)c1,–,7.38µM,?,–
CCOC(=O)c1cccc(NC(=O)CSc2nnnn2CC)c1,–,–,–,–
CCOc1ccccc1NC(=O)N1CCC(NC(=O)C2CCCCC2)CC1,–,?,–,–
N#CCC(=O)NNc1c([N+](=O)[O-])cc(C(F)(F)F)cc1[N+](=O)[O-],–,–,–,–
SMILES,SARS PLpro yeast,Pf growth 96h,Pf growth 48h,Sm TGR block
CCOC(=O)[C@H]1[C@H]2COc3ccc(Cl)cc3[C@@H]2N2C(=O)CN(Cc3ccc(Cl)cc3)C(=O)[C@@]12C,–,?,15µM,–
Cc1ccc(N2C(=O)c3ccccc3C2Nc2ccccc2)nc1 (stereo not drawn),–,10µM,·,–
Cc1cccc2cc(C(c3nnnn3CC3CCCO3)N3CCc4ccccc4C3)c(=O)[nH]c12 (stereo not drawn),?,–,–,–
Cc1ccc(S(=O)(=O)Nc2cc(-c3nn(C)c(=O)c4ccccc34)ccc2N2CCOCC2)cc1,–,·,?,56.2µM
Cc1ccccc1-c1nn2c(=O)cc(CN3CCN(C(=O)c4ccccc4Br)CC3)nc2s1,·,·,·,–
Cc1cccc(NC(=O)CCNS(=O)(=O)c2ccc3c(c2)CCN3C(=O)C2CC2)c1,·,·,·,–
O=[N+]([O-])c1cccc(OCC(O)CN2CCN(S(=O)(=O)c3cc(Cl)ccc3Cl)CC2)c1 (stereo not drawn),–,10µM,?,–
Cc1cccc(S(=O)(=O)c2c(N)n(/N=C/c3ccco3)c3nc4ccccc4nc23)c1,–,–[5.75 µM],8.28µM,–
O=C(COC(=O)C1CC(=O)N(Cc2ccco2)C1)Nc1ccccc1[N+](=O)[O-] (stereo not drawn),–,–,–,–
O=C(CSc1nccn1-c1ccccc1)c1ccc(Cl)cc1,–,–,–,–
COc1ccc(CCn2c(=N)c(C(=O)NCc3ccco3)cc3c(=O)n4ccccc4nc32)cc1,–,?,2.9µM,–
COc1ccc(Nc2nc(N)c([N+](=O)[O-])c(N3CCN(C)CC3)n2)cc1,–,?,?,?
CCOC(=O)c1[nH]c(Cc2[nH]c(C(=O)OCC)c(C)c2CCC(=O)OC)c(CCC(=O)OC)c1C,–,–,1.65µM,7.94µM
CC1CC(C)CN(CCCNC(=O)C2CCN(c3ncnc4c3sc3cccc(F)c34)CC2)C1 (stereo not drawn),–,?,?,–
O=C(COC(=O)CCS(=O)(=O)c1ccccc1)NC(=O)c1ccc(OC(F)F)cc1,–,–,–,–
COc1cccc(C(c2c(O)cc(C)n(Cc3ccco3)c2=O)N2CCC(C)CC2)c1 (stereo not drawn),·,·,·,11µM
O=C1c2ccccc2C(O)(c2ccccc2)N1CCc1ccccc1 (stereo not drawn),–,?,?,–
COc1ccc(C(=O)Oc2cc(N)n(S(=O)(=O)c3ccccc3)n2)cc1,–,–,–,–
C=CCN1CC[C@]23c4c5ccc(O)c4OC2C(=O)CC[C@@]3(O)C1C5 (stereo partly drawn),–,–,–,40µM
Cc1ccccc1Cn1nnc2c(=O)[nH]c(C3CCCN(C(=O)c4ccc(F)cc4)C3)nc21 (stereo not drawn),·,·,·,–
COc1cc(-c2nnc3sc(C4CCCCC4)nn23)cc(OC)c1OC,–,5.22µM,8.28µM,–
CCCCCCN(C(=O)CCl)c1ccccc1,–,?,?,2.51µM
CCCn1nc(C(=O)NNC(=O)Cc2ccc(S(=O)(=O)N3CCOCC3)s2)c2ccccc2c1=O,–,?,11.7µM,–
Cc1ccc(S(=O)(=O)N[C@H](C(=O)OCC(=O)N2N=C(c3ccc(Cl)cc3)CC2c2ccco2)C(C)C)cc1 (stereo partly drawn),–,?,10.4µM,–
Clc1ccc(-c2csc(=Nc3ccccc3)n2Cc2ccc3c(c2)OCO3)cc1,·,·,·,–
Oc1cncc(Cc2ccccc2)c1,–,?,?,32µM
COc1ccc(C(CCN2CCCC(C)C2)c2c(OC)cc(OC)c3c(C)cc(=O)oc23)cc1 (stereo not drawn),–,2.62µM,2.94µM,?
O=C(NCc1ccccc1Cl)C1CCN(S(=O)(=O)c2ccc(-n3cnnn3)cc2)CC1,–,–,–,–
COc1ccc(C(=O)/C=C/c2cccc(OCc3ccccc3)c2)cc1CSCC(=O)O,–,4.65µM,9.28µM,–
